Compound activity as filed in PubChem.
Shown is part of a subset that was picked to be rich in hits.
nsP2pro inh – blocks chikungunya virus nsP2 protease peptide cleavage; FRET peptide cleavage, nsP2pro, fluorescence 1 h; Potency, µM (series often up to 24.9 µM), most hits filed as inhibitors; actives 1.1% (n = 31,000); note: nearly all actives have a fitted effect of over 60% in size
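Enzyme 150 nM, substrate 2.5 uM (both final); Tris-HCl 10 mM pH 8.0 + 0.01% Tween 20; cpd up to 25 uM, 7 pts; 15 min preinc., 1 h RT; fluorescence ex 525/em 598.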
nsP2 cell sec – secondary cell-based test for CHIKV nsP2 protease inhibitors; Potency, µM (highest dose often 51.1 µM), actives largely listed as inhibitors; shares compounds with nsP2pro inh; actives 10% (n = 450); cell-based CHIKV nsP2 protease reporter assay; note: nearly all actives have a fitted effect of over 70% in size
NSP2 full ctr – selectivity test for CHIKV nsP2 protease inhibitors: full-length NSP2; shares compounds with nsP2pro inh; Full-length CHIKV NSP2 protease enzymatic counterscreen; Potency, µM (titrated, usually from 50.7 µM), actives largely listed as inhibitors; actives 39% (n = 410); AID 1964101; note: nearly all actives have a fitted effect of over 65% in size
Furin counter – selectivity counter-screen for CHIKV nsP2 protease inhibitors: human furin. shares compounds with nsP2pro inh. Recombinant human furin enzymatic counterscreen, fluorogenic substrate. Potency, µM (highest dose often 50.6 µM), hits mostly inhibitors. actives 6% (n = 410)
NS23 peptide cs – blocks CHIKV nsP2 protease cleavage of endogenous NS2/3 peptide | shares compounds with nsP2pro inh | Purified CHIKV nsP2 protease, endogenous NS2/3 peptide cleavage | Potency, µM (highest dose often 51 µM), actives largely listed as inhibitors | actives 34% (n = 410) | AID 1964103; note: nearly all actives have a fitted effect of over 55% in size
Papain counter – selectivity counter-screen for CHIKV nsP2 protease inhibitors: papain | shares compounds with nsP2pro inh | purified papain protease activity, enzymatic inhibition | Potency, µM (doses to about 51 µM), usual class: inhibitors | actives 5% (n = 410) | AID 1964104
nsP2pro confirm – confirmation of CHIKV nsP2 protease inhibitors | actives 43% (n = 410) | Potency, µM (top dose mostly 25.5 µM), actives largely listed as inhibitors | CHIKV nsP2 protease enzymatic activity, qHTS | shares compounds with nsP2pro inh; note: nearly all actives have a fitted effect of over 75% in size
HCV NS3 4A cs – selectivity counter-screen for CHIKV nsP2 protease inhibitors: HCV NS3/4A. actives 20% (n = 410). Potency, µM (series often up to 50.9 µM), usual class: inhibitors. shares compounds with nsP2pro inh. AID 1964106. HCV NS3/4A protease biochemical counterscreen; note: nearly all actives have a fitted effect of over 55% in size
Hits are given with their value; - = inactive; ? = inconclusive; . = no result given; ! = not confirmed by another sample. Calls come from the whole dose curve.

SMILES	nsP2pro inh	nsP2 cell sec	others
C[C@@H](OC(=O)/C=C/c1ccc(O)cc1)C1=C[C@]2(C=C[C@@H]3C(C(=O)O)=CO[C@@H](O[C@@H]4O[C@H](CO[C@@H]5O[C@H](CO)[C@@H](O)[C@H](O)[C@H]5O)[C@@H](O)[C@H](O)[C@H]4O)[C@@H]32)OC1=O	-	.
O=C(Nc1ccc(OC(F)(F)F)cc1)c1nc2ccccc2nc1N1CCCCC1	?	-
CN1CCC[C@@H]1Cc1c[nH]c2ccc(Nc3ncccc3[N+](=O)[O-])cc12	-	.
CC(=O)O[C@@H]1CC[C@@]2(C)C(CC[C@]3(C)C2[C@H](O)C=C2[C@H]4[C@@H](C)[C@H](C)CC[C@]4(C)CC[C@]23C)[C@@]1(C)C(=O)O (stereo partly specified)	-	.
CCOC(=O)c1c(NC(=O)c2nc(SCC)ncc2Cl)sc(C(C)=O)c1C	-	.
CC1(CNCc2ccccc2)COc2ccc(C(=O)NCc3cccs3)cc2N1 (stereo unspecified)	-	.
CCOc1ccc(-c2noc(CNC(=O)c3cc(-c4ccco4)[nH]n3)n2)cn1	0.79µM	?	NSP2 full ctr=8.2µM;Furin counter=-;NS23 peptide cs=-;Papain counter=-;nsP2pro confirm=?;HCV NS3 4A cs=-
Cc1cccc(-c2noc(CNC(=O)c3ccco3)n2)c1	-	.
CC(=O)NCCc1c[nH]c2ccccc12	-	.
CC(C)c1noc(Cn2nc(-c3ccccc3)c3ccccc3c2=O)n1	-	.
CN1CCC[C@@H]1Cc1c[nH]c2ccc(CCS(=O)(=O)c3ccccc3)cc12	-	.
COc1ccccc1N1CCN(C(c2ccccc2)c2nnc(-c3ccccc3Cl)o2)CC1 (stereo unspecified)	-	.
COC(=O)c1cccc(-n2c(CCC(=O)O)ccc2-c2cccs2)c1	8.9µM	-
COc1ccc(-c2cc([C@H]3CN4CC[C@H]3C[C@@H]4CNC(=O)NC3CCCCC3)n(C)n2)cc1	-	.
O=C(CSc1ncc(S(=O)(=O)c2ccc(Br)cc2)c(=O)[nH]1)NCc1ccccc1Cl	-	.
CNCC(=O)Nc1ccc(Cl)cc1C(=O)c1ccc[nH]1	-	.
O=C(Nc1cnc(N2CCC(N3CCCCC3)CC2)c(C(=O)O)c1)c1ccc(Br)cc1	4µM	-	NSP2 full ctr=4.1µM;Furin counter=?;NS23 peptide cs=16µM;Papain counter=-;nsP2pro confirm=8µM;HCV NS3 4A cs=4.1µM
O=C1c2ccccc2-c2nc3nnnn3nc21 (tested in a mixture with another compound)	?	?	NSP2 full ctr=?;Furin counter=-;NS23 peptide cs=0.92µM;Papain counter=-;nsP2pro confirm=?;HCV NS3 4A cs=-
O=C(Nc1ccc(N2CCOCC2)c(C(=O)O)c1)c1ccc(Br)cc1	3.5µM	-	NSP2 full ctr=2.9µM;Furin counter=?;NS23 peptide cs=6.5µM;Papain counter=-;nsP2pro confirm=5.7µM;HCV NS3 4A cs=1.6µM
O=C(NCCc1ccc(Cl)cc1)C1CCc2nnc(C3CCN([S+](=O)([O-])c4ccccc4)CC3)n21 (stereo unspecified)	-	.
Cc1ccc(OCC(=O)N2CCN(CCc3ccncc3)CC2)cc1	-	.
C=C1/C(=C\C=C2/CCC[C@@]3(C)C2CC[C@@H]3[C@H](C)/C=C\[C@@H](O)C2CC2)C[C@@H](O)C[C@@H]1O (stereo partly specified)	-	.
C=CCCOC(=O)N1C[C@@H](CO)[C@@H]2Oc3ccc(Cl)cc3[C@@H]21	-	.
Cc1nc(-c2cccs2)cc([C@H]2CN3CC[C@H]2C[C@@H]3COC(=O)NC2CCCCC2)n1	-	.
CC(=O)c1ccc(N2CCN(c3ccc(NC(=O)c4cccs4)cc3C(=O)O)CC2)cc1	-	.
SMILES	nsP2pro inh	nsP2 cell sec	others
Cc1ccc(-c2ccc(=O)n(CC(=O)N(C)C(C)c3ccco3)c2)cc1 (stereo unspecified)	-	.
OCc1ccc(-c2ccc3ncnc(NCCc4cnc[nH]4)c3c2)o1	1.1µM	21µM	NSP2 full ctr=-;Furin counter=-;NS23 peptide cs=-;Papain counter=-;nsP2pro confirm=-;HCV NS3 4A cs=10µM
COc1nc2ccc(Br)cc2cc1[C@@H](c1ccccc1)[C@@](O)(CCN(C)C)c1cccc2ccccc12	1.2µM	?	NSP2 full ctr=?;Furin counter=-;NS23 peptide cs=?;Papain counter=-;nsP2pro confirm=7.1µM;HCV NS3 4A cs=-
O=C(NCCc1c[nH]c2ccc(O)cc12)c1ccc2ccccc2c1O	-	.
Cc1cc(C)cc(C(=O)Nc2cc(C(F)(F)F)ccc2N2CCN(c3ccccc3)CC2)c1	-	.
N#C/C(=C1\Nc2ccccc2S1)c1ccnc(NCCc2cccnc2)n1	-	.
COc1ccccc1CC(=O)N1CC[C@@H]2NC(=O)[C@H]3C[C@H](NC(=O)C4CCC4)CN3C(=O)[C@H]21	-	.
CNc1cc(C2CC(NC(=O)COc3ccc(Cl)cc3C)C2)nc(N)n1 (stereo unspecified)	-	.
O=C(O)[C@H]1C[C@H](C(=O)NCc2ccccn2)CN(Cc2ccccc2)C1	-	.
C=C1C(=O)O[C@H]2[C@H]1[C@@H](OC(=O)/C(C)=C\C)C[C@]1(C)O[C@@H]1[C@H]1O[C@H]1C(=C)[C@H]2O	-	.
CC(=O)OC1CCC2(C)C(=CCC3C2CCC2(C)C(c4cccnc4)=CCC32)C1 (stereo unspecified)	-	.
COC[C@@H]1OC(=O)/C(=C\N(C)CCCN(C)C)C2=C(O)C(=O)C3=C([C@@H](OC(C)=O)C[C@@]4(C)[C@@H]3CC[C@@H]4O)[C@@]21C	-	.
Cn1c(=O)cc(SCC(=O)N2CCN(c3ccccc3F)CC2)c2ccccc21	-	.
CCC[C@H](NC(=O)[C@@H]1[C@H]2CCC[C@H]2CN1C(=O)[C@@H](NC(=O)[C@@H](NC(=O)c1cnccn1)C1CCCCC1)C(C)(C)C)C(=O)C(=O)NC1CC1	3.9µM!	-	NSP2 full ctr=12µM;Furin counter=-;NS23 peptide cs=?;Papain counter=0.026µM;nsP2pro confirm=3.6µM;HCV NS3 4A cs=0.052µM
CN1CCN(c2ccc(NC(=O)c3cccs3)cn2)CC1	-	.
C[C@H](NC(=O)[C@H](Cc1ccccc1)NC(=O)OCc1ccccc1)C(=O)CF	?	-	NSP2 full ctr=?;Furin counter=-;NS23 peptide cs=-;Papain counter=0.046µM;nsP2pro confirm=?;HCV NS3 4A cs=-
Cc1ccc(S(=O)(=O)c2nc(-c3ccccc3F)oc2NCc2ccccc2)cc1	-	.
O=c1c(Nc2ccc(Cl)c(Cl)c2)c(Nc2nnc(-c3ccncc3)s2)c1=O	-	.
N[C@H](CO)C(=O)O	-	.
CC(NC(=O)[C@H](Cc1ccccc1)NC(=O)OCc1ccccc1)C(=O)CF (stereo partly specified)	-	.
CCOc1ccc(-c2nc(CNC(=O)Nc3ccccc3)c(C)o2)cc1	-	.
O=C(Nc1ccc(N2CCN(c3ccc(F)cc3)CC2)c(C(=O)O)c1)c1cccs1	?	-	NSP2 full ctr=5.2µM;Furin counter=-;NS23 peptide cs=13µM;Papain counter=-;nsP2pro confirm=8µM;HCV NS3 4A cs=4.1µM
CNc1nc2c(s1)C(c1cccc(F)c1)CC(=O)N2 (stereo unspecified)	3.2µM	-	NSP2 full ctr=?;Furin counter=-;NS23 peptide cs=10µM;Papain counter=-;nsP2pro confirm=5.7µM;HCV NS3 4A cs=-
